Test results: ChEMBL document CHEMBL2218924, “A broad activity screen in support of a chemogenomic map for kinase signalling research and drug discovery” (Biochem J, 2013)

Experiments:
[1] = target: Tyrosine-protein kinase FRK (Homo sapiens) (UniProt P42685); conditions: at 1 µM
[2] = target: Tyrosine-protein kinase FRK (Homo sapiens) (UniProt P42685); conditions: at 10 µM
[3] = target: Serine/threonine-protein kinase pim-1 (Homo sapiens) (UniProt P11309); conditions: at 10 µM
[4] = target: Serine/threonine-protein kinase pim-2 (Homo sapiens) (UniProt Q9P1W9); conditions: at 1 µM
Chain of Serine/threonine-protein kinase pim-2 (Homo sapiens) (Q9P1W9 whole entry, looked up): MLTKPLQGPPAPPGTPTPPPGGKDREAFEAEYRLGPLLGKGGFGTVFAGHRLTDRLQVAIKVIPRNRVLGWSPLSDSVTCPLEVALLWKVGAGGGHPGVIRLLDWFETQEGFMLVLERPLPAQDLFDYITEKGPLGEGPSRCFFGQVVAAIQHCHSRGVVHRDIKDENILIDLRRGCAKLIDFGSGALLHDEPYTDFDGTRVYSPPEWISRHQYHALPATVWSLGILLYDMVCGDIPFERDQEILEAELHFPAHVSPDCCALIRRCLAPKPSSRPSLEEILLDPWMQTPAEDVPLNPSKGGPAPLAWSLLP

[5] = target: Serine/threonine-protein kinase pim-3 (Homo sapiens) (UniProt Q86V86); conditions: at 1 µM
[6] = target: Serine/threonine-protein kinase pim-3 (Homo sapiens) (UniProt Q86V86); conditions: at 10 µM
[7] = target: T1, Phosphorylase b kinase gamma catalytic chain, liver/testis isoform (Homo sapiens) (UniProt P15735); conditions: at 1 µM
T1 sequence (whole entry): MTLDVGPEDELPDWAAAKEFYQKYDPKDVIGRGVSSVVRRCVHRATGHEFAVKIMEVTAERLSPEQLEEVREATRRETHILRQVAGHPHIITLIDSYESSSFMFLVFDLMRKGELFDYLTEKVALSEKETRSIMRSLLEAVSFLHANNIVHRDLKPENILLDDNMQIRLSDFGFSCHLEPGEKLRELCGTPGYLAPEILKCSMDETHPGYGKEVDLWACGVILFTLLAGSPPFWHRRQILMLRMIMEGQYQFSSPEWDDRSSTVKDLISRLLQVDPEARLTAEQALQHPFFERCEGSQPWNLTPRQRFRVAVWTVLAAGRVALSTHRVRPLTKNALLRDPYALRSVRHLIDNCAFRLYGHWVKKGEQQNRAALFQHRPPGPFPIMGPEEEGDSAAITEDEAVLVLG

[8] = target: T1, Phosphorylase b kinase gamma catalytic chain, liver/testis isoform (Homo sapiens); conditions: at 10 µM
[9] = target: Serine/threonine-protein kinase pim-1 (Homo sapiens) (UniProt P11309); conditions: at 1 µM
[10] = target: Serine/threonine-protein kinase pim-2 (Homo sapiens) (UniProt Q9P1W9); conditions: at 10 µM

Chain of Serine/threonine-protein kinase pim-1 (Homo sapiens) (P11309 whole entry, looked up): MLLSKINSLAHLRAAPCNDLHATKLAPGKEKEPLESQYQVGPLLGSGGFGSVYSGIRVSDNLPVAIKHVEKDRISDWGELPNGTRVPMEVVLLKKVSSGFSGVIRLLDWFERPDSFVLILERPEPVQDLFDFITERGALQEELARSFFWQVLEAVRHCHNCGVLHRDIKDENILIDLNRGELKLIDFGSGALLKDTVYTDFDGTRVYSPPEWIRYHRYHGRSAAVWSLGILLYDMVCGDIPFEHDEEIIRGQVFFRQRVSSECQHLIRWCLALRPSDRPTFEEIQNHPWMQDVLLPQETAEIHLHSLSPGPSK
Chain of Tyrosine-protein kinase FRK (Homo sapiens) (P42685 whole entry): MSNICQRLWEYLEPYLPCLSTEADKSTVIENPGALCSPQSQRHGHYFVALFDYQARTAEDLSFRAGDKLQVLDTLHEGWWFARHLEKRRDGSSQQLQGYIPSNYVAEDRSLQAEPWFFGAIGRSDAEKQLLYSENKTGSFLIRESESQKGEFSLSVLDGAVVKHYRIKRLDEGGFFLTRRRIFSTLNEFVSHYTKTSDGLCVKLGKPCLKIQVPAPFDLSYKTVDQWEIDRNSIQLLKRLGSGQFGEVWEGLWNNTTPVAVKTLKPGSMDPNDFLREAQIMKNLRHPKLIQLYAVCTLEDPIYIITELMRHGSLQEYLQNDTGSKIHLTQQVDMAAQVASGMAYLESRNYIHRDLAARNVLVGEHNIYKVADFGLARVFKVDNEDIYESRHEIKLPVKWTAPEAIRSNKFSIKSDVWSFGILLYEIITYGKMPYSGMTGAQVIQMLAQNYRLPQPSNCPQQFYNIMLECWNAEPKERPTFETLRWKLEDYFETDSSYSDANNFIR

COc1cc(OC)c(/C=C2\C(=O)Nc3ccccc32)c(OC)c1
residual activity [1]: 90%
residual activity [2]: 99%
residual activity [3]: 75%
residual activity [4]: 137%
residual activity [5]: 81%
residual activity [6]: 86%

CC(C)(C)c1cc(C=C(C#N)C#N)cc(Br)c1O
residual activity [1]: 100%
residual activity [2]: 76%
residual activity [7]: 115%
residual activity [8]: 106%
residual activity [3]: 51%
residual activity [5]: 105%
residual activity [6]: 104%

N/C(=N\[N+](=O)[O-])N/N=C\c1ccc(-c2cccc([N+](=O)[O-])c2)o1
residual activity [5]: 88%
residual activity [6]: 87%

O=C1Nc2ccc3ncsc3c2/C1=C/c1c[nH]cn1
residual activity [1]: 83%
residual activity [2]: 33%
residual activity [7]: 47%
residual activity [8]: 10%
residual activity [9]: 26%
residual activity [3]: 5%
residual activity [4]: 13%
residual activity [10]: 3%
residual activity [5]: 53%
residual activity [6]: 11%

CCn1cnc2c(Nc3cccc(Cl)c3)nc(N[C@@H]3CCCC[C@@H]3N)nc21
residual activity [1]: 43%
residual activity [2]: 8%
residual activity [7]: 78%
residual activity [8]: 29%
residual activity [9]: 94%
residual activity [3]: 23%
residual activity [4]: 97%
residual activity [10]: 39%
residual activity [5]: 57%
residual activity [6]: 13%

C[S+]([O-])c1ccc(-c2nc(-c3ccc(F)cc3)c(-c3ccncc3)[nH]2)cc1 (stereo unspecified)
residual activity [1]: 71%
residual activity [2]: 17%
residual activity [7]: 109%
residual activity [8]: 106%
residual activity [9]: 84%
residual activity [3]: 97%
residual activity [4]: 125%
residual activity [10]: 96%
residual activity [5]: 107%

COC(=O)[C@@]1(O)C[C@H]2O[C@]1(C)n1c3ccccc3c3c4c(c5c6ccccc6n2c5c31)C(=O)NC4
residual activity [1]: 25%
residual activity [2]: 6%
residual activity [7]: 0%
residual activity [8]: 1%
residual activity [9]: 10%
residual activity [3]: 1%
residual activity [4]: 2%
residual activity [10]: -2%
residual activity [5]: 31%
residual activity [6]: 5%

O=c1[nH]c2ccccc2n1C1CCN(Cc2ccc(-c3nc4cc5[nH]cnc5cc4nc3-c3ccccc3)cc2)CC1
residual activity [1]: 99%
residual activity [2]: 107%
residual activity [7]: 101%
residual activity [8]: 53%
residual activity [9]: 88%
residual activity [3]: 87%
residual activity [4]: 85%
residual activity [10]: 98%
residual activity [5]: 102%
residual activity [6]: 97%

COc1ccc2c(c[n+](C)c3c4cc5c(cc4ccc23)OCO5)c1OC
residual activity [1]: 94%
residual activity [2]: 69%
residual activity [7]: 111%
residual activity [8]: 96%
residual activity [9]: 93%
residual activity [3]: 93%
residual activity [4]: 86%
residual activity [10]: 88%
residual activity [5]: 100%
residual activity [6]: 95%

COc1cc2ncnc(Nc3ccc(OCc4ccccc4)cc3)c2cc1OC
residual activity [1]: 98%
residual activity [2]: 123%
residual activity [7]: 98%
residual activity [8]: 113%
residual activity [9]: 99%
residual activity [3]: 90%
residual activity [4]: 110%
residual activity [10]: 105%
residual activity [5]: 107%
residual activity [6]: 100%

COc1ccc2c(c1)/C(=C/c1cnc[nH]1)C(=O)N2
residual activity [8]: 22%
residual activity [9]: 66%
residual activity [3]: 32%
residual activity [4]: 69%
residual activity [10]: 19%
residual activity [6]: 52%

c1cc(-c2cnn3cc(-c4ccc(OCCN5CCCCC5)cc4)cnc23)ccn1
residual activity [1]: 65%
residual activity [2]: 7%
residual activity [7]: 34%
residual activity [8]: 4%
residual activity [9]: 104%
residual activity [3]: 60%
residual activity [4]: 117%
residual activity [10]: 127%

CC(C)[C@H](CO)Nc1nc(Nc2cccc(Cl)c2)c2ncn(C(C)C)c2n1
residual activity [1]: 59%
residual activity [2]: 9%
residual activity [7]: 122%
residual activity [8]: 82%
residual activity [9]: 100%
residual activity [3]: 68%
residual activity [4]: 116%
residual activity [10]: 122%
residual activity [5]: 87%
residual activity [6]: 89%

O=C1c2ccccc2-c2nc3nnnn3nc21
residual activity [7]: 103%
residual activity [8]: 120%
residual activity [4]: 104%
residual activity [10]: 108%

O=[N+]([O-])/C=C/c1ccc2c(c1)OCO2
residual activity [1]: 105%
residual activity [2]: 105%
residual activity [7]: 105%
residual activity [8]: 114%
residual activity [9]: 79%
residual activity [3]: 85%
residual activity [4]: 134%
residual activity [10]: 110%
residual activity [5]: 101%
residual activity [6]: 103%

CCc1nc(-c2ccc(OC)cc2)[nH]c1-c1ccncc1
residual activity [1]: 102%
residual activity [2]: 100%
residual activity [7]: 103%
residual activity [8]: 105%
residual activity [4]: 126%
residual activity [10]: 125%

O=C1NC(=O)c2c1c1c3ccccc3n3c1c1c2c2ccccc2n1C1CCC3O1
residual activity [1]: 71%
residual activity [2]: 66%
residual activity [9]: -2%
residual activity [3]: 1%
residual activity [4]: 6%
residual activity [10]: -2%
residual activity [5]: 38%
residual activity [6]: 45%
